MITF TRPM1 HTS = increases MITF-driven TRPM1 promoter luciferase signal; 300,000 tested, 0.75% active; activation, % at 12.5 µM; SK-MEL-5 TRPM1-promoter luciferase, 24 h; % of positive control, neutral wells = 0;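 active means mean activation of at least 80% with every replicate also reaching 80%; inconclusive means mean reaches 80% but some replicate falls short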;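 further: 0% = neutral control wells and 100% = parthenolide positive control wells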
esBAF inh = inhibitors of esBAF chromatin remodeling in mouse ES cells; Bmi1-luciferase knock-in reporter, 24 h; 100% = twice the neutral-well signal; reporter increase, % at 12.5 µM; 350,000 tested, 2% active; AID 602393; in the data active means activation above about 40%; inconclusive means no clear call, values can overlap the other calls;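 further: 0% = median of the plate's neutral control wells and 100% = double that signal; a rise in the Bmi1 reporter signal indicates esBAF inhibition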
HSF1 activator = increases HSF-1 driven luciferase reporter signal. NIH3T3-HGL HSF-1 luciferase reporter, MG132, 8 h; 100% = twice DMSO control signal. activation, % at 9 µM. 300,000 tested, 1.7% active;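 active means mean replicate activation of at least 50% with a set share of replicates each reaching 50%; inconclusive means only one of those two conditions met; inactive means mean below 50% and too few replicates reaching it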;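 further: 0% = median of the neutral control wells and 100% = twice that signal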
Wnt bcat act = Wnt/beta-catenin pathway activation | 300,000 tested, 1.2% active | activation, % at 9.35 µM | Wnt/beta-catenin reporter cell assay, activator, plate reader; in the data active means activation above about 30%, passing the limit was not always enough; inconclusive means no clear call, values can overlap the other calls;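 further: 0% = neutral control wells and 100% = positive control wells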
SMARCA2 act = activators of SMARCA2 function; MG213 cells, MMTV-luciferase reporter, dexamethasone, overnight; activation, % at 9.1 µM; 370,000 tested, 1% active; AID 652017; in the data active means activation above about 7.8%;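 further: 0% = vehicle wells and 100% = reference activator wells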
HSF1 inhib = HSF1 inhibition; 300,000 tested, 0.77% active; AID 2098; activity change, negative = inhibition, % at 7.5 µM (by protocol); NIH3T3-HGL HSE-luciferase, MG132-induced, luminescence 8 h; hits give low values;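 active means more than half of replicate wells show activity change below -50%, luminescence cut by over half; inconclusive means some wells, but at most half, below -50%; inactive means no replicate well below -50%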;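 further: luciferase reports HSF-1 transcriptional activity via heat shock element; 0% = median of DMSO wells and -100% = zero luminescence signal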
Numbers without * were called inactive. Most compounds without a hit are left out; they make up all but 4.3% or so of the library.

`COc1ccccc1-c1cc(C(=O)N2CCCC2)no1` gave MITF TRPM1 HTS 51, esBAF inh -59, HSF1 activator 42, Wnt bcat act 37*, SMARCA2 act 4 and HSF1 inhib 23.
`C[C@@H]1CN([C@@H](C)CO)C(=O)c2cc(C#Cc3ccc(F)cc3)cnc2O[C@H]1CN(C)S(C)(=O)=O` gave esBAF inh 4.
For Cc1cccc(C)c1OCC(=O)N/N=C/C=C/c1ccco1 the results were MITF TRPM1 HTS 11, HSF1 activator 81*, Wnt bcat act 2, SMARCA2 act 5 and HSF1 inhib 63.
Nc1nn(-c2cccc(F)n2)cc1-c1ccccc1 was read as MITF TRPM1 HTS 49, esBAF inh 7, HSF1 activator 62*, Wnt bcat act 19, SMARCA2 act 5 and HSF1 inhib 39.
COc1ccccc1NC(=O)CSc1nnc(-c2ccncc2)o1 was read as MITF TRPM1 HTS 7, esBAF inh 4, HSF1 activator -70, Wnt bcat act 9, SMARCA2 act -1 and HSF1 inhib -63*.
Screening COc1ccccc1CN(C)C[C@@H]1OCc2cn(nn2)CCCC(=O)N([C@@H](C)CO)C[C@@H]1C returned esBAF inh 2.
`Cc1ccc([C@H]2C[C@@H](O)[C@H](n3cc(C4CC4)nn3)CN2CC2CCCCC2)cc1` gave esBAF inh -1, Wnt bcat act -1 and SMARCA2 act 7.8*.
`CC(=O)c1cn(CC(=O)Nc2ccccc2C)c2ccccc12` gave MITF TRPM1 HTS -7, esBAF inh -22, HSF1 activator -83, SMARCA2 act -7 and HSF1 inhib -80*.
CCS(=O)(=O)N[C@H]1C=C[C@H](CC(=O)NCc2ccc(F)cc2)O[C@H]1CO was read as esBAF inh 3.
`COC(=O)CCS(=O)(=O)c1nc(-c2ccccc2)cc(C(F)(F)F)n1` gave MITF TRPM1 HTS -93, HSF1 activator -94 and HSF1 inhib -94*.
Cc1ccccc1C(=O)NC(=S)Nc1ncccn1 was read as MITF TRPM1 HTS 39, esBAF inh 47*, HSF1 activator 35, Wnt bcat act 3, SMARCA2 act 3 and HSF1 inhib 19.
Screening CCOC(=O)CS(=O)(=O)c1nc(-c2ccccc2)cc(C(F)(F)F)n1 returned MITF TRPM1 HTS -101, HSF1 activator 137*, SMARCA2 act -6 and HSF1 inhib 124.
`CCOC(=O)c1sc(/N=C/N(C)C)nc1C` gave MITF TRPM1 HTS 9, HSF1 activator 14, Wnt bcat act -1, SMARCA2 act 1 and HSF1 inhib 0.
For CC(C)NC(=O)N1[C@@H](C#N)[C@H](c2ccc(C#CC3CCCC3)cc2)[C@@H]1CO the results were esBAF inh -6.
`COCC(=O)N(C)C[C@@H]1Oc2ncc(C#Cc3ccc(OC)cc3)cc2C(=O)N([C@@H](C)CO)C[C@@H]1C` gave esBAF inh -2.
Screening Cc1csc(NC(=O)c2cc3ccccc3o2)n1 returned MITF TRPM1 HTS 7, esBAF inh -28, Wnt bcat act inconclusive and SMARCA2 act 4.
For C/C(=N\Nc1nc(-c2ccccc2)cs1)c1cccs1 the results were MITF TRPM1 HTS 10, HSF1 activator -75, Wnt bcat act -5, SMARCA2 act -1 and HSF1 inhib -70*.
For N/C(=N\OC(=O)c1ccc(Br)cc1)c1cccc([N+](=O)[O-])c1 the results were MITF TRPM1 HTS 48, esBAF inh 72*, HSF1 activator 31, Wnt bcat act 4, SMARCA2 act 1 and HSF1 inhib 20.
Screening Cc1ccccc1-c1nnc(-c2cccs2)o1 returned MITF TRPM1 HTS 49, esBAF inh 42*, HSF1 activator 21, Wnt bcat act 2, SMARCA2 act 1 and HSF1 inhib 19.
For Cn1cccc1/C=C1\CCc2ccccc2C1=O the results were MITF TRPM1 HTS 5, esBAF inh -46, HSF1 activator -8, Wnt bcat act 34*, SMARCA2 act -1 and HSF1 inhib -17.
Screening O=C(CSc1ncnc2ccccc12)c1cccs1 returned MITF TRPM1 HTS 23, HSF1 activator 60*, Wnt bcat act -1, SMARCA2 act 5 and HSF1 inhib 33.
`Cc1nc2ccccn2c1-c1nnco1` gave MITF TRPM1 HTS 4, esBAF inh -7, HSF1 activator -25, Wnt bcat act -1, SMARCA2 act 0 and HSF1 inhib -10.
`Cc1ccc(S(=O)(=O)N[C@@H]2CC[C@H](CC(=O)NCc3ccc(Cl)c(Cl)c3)O[C@@H]2CO)cc1` gave esBAF inh 2.
`COc1cccc(C(=O)Nc2ccc3c(c2)C(=O)N(C)[C@@H]2CC[C@@H](CC(=O)NCc4ccccc4F)O[C@H]2CO3)c1` gave esBAF inh 2.
For CC=Cc1ccc2n(c1=O)C[C@@H]1[C@@H](CO)[C@H](C(=O)NCc3ccccc3)N(S(C)(=O)=O)[C@H]21 (mixture of isomers) the results were esBAF inh 0.
Screening CC=Cc1ccc2n(c1=O)C[C@H]1[C@H](CO)[C@@H](C(=O)NCC(F)(F)F)N(CCC)[C@@H]21 (mixture of isomers) returned esBAF inh 6.
COC(=O)CCC(=O)Nc1sc2c(c1C#N)CCCC2 was read as MITF TRPM1 HTS -18, esBAF inh -7, HSF1 activator -17, Wnt bcat act -3, SMARCA2 act 3 and HSF1 inhib -4.
For O=C(Cc1ccc(O)cc1)NC1CCCCCC1 the results were MITF TRPM1 HTS 90*, esBAF inh 36, HSF1 activator -55, Wnt bcat act 16, SMARCA2 act 0 and HSF1 inhib -41.
Cc1ccc(-c2csc(NC(=O)CN3CCOCC3)n2)cc1 was read as MITF TRPM1 HTS -3, esBAF inh 6, HSF1 activator 12, Wnt bcat act -2, SMARCA2 act 3 and HSF1 inhib 6.
Screening O=C(CCN1C(=O)c2cccc3cccc(c23)C1=O)Nc1ccccc1 returned MITF TRPM1 HTS -3, esBAF inh -1, HSF1 activator -5, Wnt bcat act -1, SMARCA2 act 7.9* and HSF1 inhib 2.
`COc1cccc(C(=O)NC(c2ccccc2)C2CCCC2)c1` (stereo not given) gave MITF TRPM1 HTS -2, HSF1 activator 69*, Wnt bcat act -1, SMARCA2 act 1 and HSF1 inhib 31.
`O=C(NNC(=O)c1cc2ccccc2oc1=O)c1ccccc1` gave esBAF inh 55*, HSF1 activator 22, Wnt bcat act 9, SMARCA2 act 0 and HSF1 inhib -2.
Screening C[C@H](CO)N1C[C@H](C)[C@@H](CN(C)S(=O)(=O)c2ccc(F)cc2)OCCCC[C@H](C)Oc2ccc(NS(=O)(=O)c3ccc(F)cc3)cc2C1=O returned esBAF inh 1.
